Assay outcomes as filed in PubChem BioAssay.
Most compounds without a hit are left out; they make up all but 19% or so of the library.
DT40 TDP1 no CPT = qHTS for Inhibitors of human tyrosyl-DNA phosphodiesterase 1 (TDP1): qHTS in cells in absence of CPT; DT40 Tdp1-/- hTDP1 cells, no CPT, ATP luminescence, 48 h; Potency, µM (doses to about 46.2 µM), hits mostly inhibitors; hit rate 15% among 420,000; AID 686978, 2013; also: nearly all actives have a fitted effect of over 55% in size
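Readout: luminescence from CellTiter-Glo after 30 min in the dark at RT. Cells: DT40 Tdp1-/- with stable hTDP1, 400/well. Exposure: compounds alone, ≥48 hr, 37 °C.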
MCF10A rereplic = A quantitative high throughput screen for small molecules that induce DNA re-replication in MCF 10a normal breast cells; MCF 10A DNA re-replication, Hoechst nuclear intensity, 48 h; Potency, µM (series often up to 46.1 µM), usual class: activators; hit rate 2.9% among 350,000; AID 624296, 2012; also: nearly all actives have a fitted effect of over 50% in size
SW480 rereplic = A quantitative high throughput screen for small molecules that induce DNA re-replication in SW480 colon adenocarcinoma cells. Potency, µM (doses to about 46.1 µM), actives largely listed as activators. hit rate 1.8% among 340,000. SW480 DNA re-replication, Hoechst DNA content imaging, 48 h; also: nearly all actives have a fitted effect of over 55% in size
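Hoechst fluorescence of nuclei (405 nm excitation, 500-530 nm emission) measured by plate-scanning imager after 48 hr compound exposure at 37 C; re-replication scored as increased number of nuclei with elevated intensity.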
Chronic BCR inh = qHTS Assay to Find Inhibitors of Chronic Active B-Cell Receptor Signaling; ABC-DLBCL IkBa-CBG/CBR reporter, luminescence ratio, 4 h; Potency, µM (doses to about 46.1 µM), usual class: inhibitors; AID 493014, 2011; hit rate 0.05% among 340,000; active = well fitted inhibition curve with a large enough effect in the signal ratio, with a control signal flat, not every such curve was filed as active; inconclusive = small, poorly fitted or top-dose-only effect, or effect the other way, or a change in a side signal; the % refers to the signal ratio
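TMD8 ABC-DLBCL cells carrying doxycycline-inducible green luciferase fused to IkappaBalpha plus unfused red luciferase were exposed to compounds (up to 46 uM) for 4 hrs at 37C. Activity came from the overlap-corrected green/red luminescence ratio.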
IL1B secr inh = qHTS for Inhibitors of Inflammasome Signaling: IL-1-beta AlphaLISA Primary Screen | THP-1 LPS/ATP IL-1B secretion, AlphaLISA, 16 h; hits give low values | activity change, % at 57.5 µM | hit rate 4.7% among 360,000; in the data active = activity change below about -50%; inconclusive = mostly about -30% to -49%
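Secreted IL-1B measured by AlphaLISA bead assay after 16 h compound exposure of THP-1 cells; compounds (final up to 57.5 uM) added 1 h before LPS (250 ng/mL) and ATP (1.25 mM) stimulation; lower signal means less secretion.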
TDP1 cell CPT = qHTS for Inhibitors of human tyrosyl-DNA phosphodiesterase 1 (TDP1): qHTS in cells in presence of CPT; chicken DT40 Tdp1-/-;hTDP1 cells + 20 nM CPT, ATP luminescence, 48 h; Potency, µM (titrated, usually from 46.2 µM), actives largely listed as inhibitors; hit rate 12% among 420,000; also: nearly all actives have a fitted effect of over 55% in size
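Chicken DT40 Tdp1-/- cells complemented with human TDP1, 400 cells/well, exposed to compounds plus 20 nM camptothecin for at least 48 h at 37 C; viability read as ATP content by CellTiter-Glo luminescence.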
Large screens that a line does not name were inactive. Unless noted, calls follow the shape of the dose curve; as a rule, active = well fitted curve in the direction sought with a large enough effect; inconclusive = small, poorly fitted or top-dose-only effect, or another doubt; inactive = no such curve, though single readings can be large; an effect the other way counts as inactive or inconclusive.

ClC1=CN(C2=NCCC2)CC1	none (no result: MCF10A rereplic, SW480 rereplic, Chronic BCR inh)
CCOc1cc(N2CCOCC2)c(OCC)cc1NC(=O)COC(=O)CCOc1ccc(C)cc1	DT40 TDP1 no CPT inconclusive, Chronic BCR inh inconclusive, TDP1 cell CPT inconclusive
COc1ccc(NC(=O)Nc2ccc3c(c2)CC(=O)N([C@H](C)CO)C[C@H](C)[C@H](CN(C)Cc2ccc(C(=O)O)cc2)O3)cc1	none
CCN1CCN(c2nc3ccccc3nc2C(C#N)C(=O)OC2CCCCC2)CC1 (configuration not stated)	DT40 TDP1 no CPT 23µM, MCF10A rereplic inconclusive, SW480 rereplic inconclusive, TDP1 cell CPT 23µM
COc1ccc(Cc2c(Cl)ncnc2Cl)cc1	DT40 TDP1 no CPT inconclusive, MCF10A rereplic inconclusive, SW480 rereplic inconclusive, Chronic BCR inh inconclusive, IL1B secr inh -111
COC(=O)[C@]12CCCCC=C1N(CCC1=CCCCC1)C(=O)[C@H](CC(=O)NCc1cccc3ccccc13)C2	DT40 TDP1 no CPT inconclusive, TDP1 cell CPT inconclusive (no result: MCF10A rereplic, SW480 rereplic, Chronic BCR inh)
COc1ccc(C(=O)NC(=S)Nc2ccc(N3CCOCC3)c(Cl)c2)cc1[N+](=O)[O-]	DT40 TDP1 no CPT 21µM, Chronic BCR inh inconclusive, TDP1 cell CPT 13µM
Cc1ccc(C)n1-c1ccc(C(=O)NCc2ccncc2)cc1	DT40 TDP1 no CPT inconclusive, MCF10A rereplic inconclusive, SW480 rereplic inconclusive, TDP1 cell CPT inconclusive
Cc1c(C(=O)NCC2CCCO2)oc2ccc3c(c12)C(=O)CC(C)(C)O3 (configuration not stated)	DT40 TDP1 no CPT inconclusive, MCF10A rereplic inconclusive
C/C(CC(C)C)=N/Nc1ccc([N+](=O)[O-])cc1[N+](=O)[O-]	DT40 TDP1 no CPT inconclusive, TDP1 cell CPT inconclusive
COC(=O)Nc1ccc2c(c1)N(C(=O)CCN(C)C)c1ccccc1CC2	IL1B secr inh -57
O=C1c2ccc(-c3nc4ccccc4o3)cc2C(=O)N1Cc1cccnc1	MCF10A rereplic 9.2µM, SW480 rereplic inconclusive (no result: Chronic BCR inh)
CNS(=O)(=O)c1cccc(C(=O)OCC(=O)Nc2ccc3ccccc3c2)c1	none
CN(C)Cc1csc(NC(=O)Nc2ccccc2C(C)(C)C)n1	TDP1 cell CPT inconclusive (no result: MCF10A rereplic, SW480 rereplic, Chronic BCR inh)
COc1ccccc1OCC(=O)NNc1c2ccccc2nc2ccccc12	DT40 TDP1 no CPT 18.4µM, SW480 rereplic inconclusive, Chronic BCR inh inconclusive, IL1B secr inh inconclusive, TDP1 cell CPT inconclusive
Cc1cccc(Nc2cc(C)c3c(O)cccc3n2)c1C	DT40 TDP1 no CPT 23µM, MCF10A rereplic inconclusive, SW480 rereplic 21µM, IL1B secr inh -101, TDP1 cell CPT 21µM
Cc1nc2ccc(NC(=O)CCC3CCCC3)cc2s1	none
Cn1cc([C@@H]2C[C@H]3CN(Cc4cccc(Cl)c4)C(=O)[C@]34CCCN24)c(-c2ccccc2)n1	DT40 TDP1 no CPT inconclusive, MCF10A rereplic inconclusive, IL1B secr inh -80.0, TDP1 cell CPT inconclusive
CC(C)C[C@H]1CNC(=O)C(=O)N1CC1CCN(CC2CCC(C)CC2)CC1 (some centres not stated)	none (no result: MCF10A rereplic, SW480 rereplic, Chronic BCR inh)
COc1ccc(OC)c(NC(=O)c2nc3ccccc3s2)c1	MCF10A rereplic inconclusive, Chronic BCR inh inconclusive
CCN(CC)S(=O)(=O)c1cc(NC(=O)COC(=O)Cn2cnc3ccccc32)ccc1C	none
COc1ccc(-c2csc(NC(=O)c3ccccc3S(C)(=O)=O)n2)cc1	DT40 TDP1 no CPT inconclusive, Chronic BCR inh inconclusive, IL1B secr inh -95
CCCCN(CCCC)CCNC(=O)Cn1nc(CC)n2c(cc3sc(C)cc32)c1=O	DT40 TDP1 no CPT 16µM, TDP1 cell CPT 15µM (no result: MCF10A rereplic, SW480 rereplic, Chronic BCR inh, IL1B secr inh)
CC(=O)c1c(C)[nH]c(C(=O)OCC(=O)N(CC(C)C)C2CCS(=O)(=O)C2)c1C (configuration not stated)	Chronic BCR inh inconclusive
COc1ccc(Cl)cc1NC(=O)CN(C)C(=O)c1ccc(N2CCCCCC2)c([N+](=O)[O-])c1	DT40 TDP1 no CPT 23µM, SW480 rereplic inconclusive, TDP1 cell CPT 16µM
CCCn1c(-c2cccc([N+](=O)[O-])c2)nc2c1c(=O)[nH]c(=O)n2Cc1ccccc1	DT40 TDP1 no CPT 16µM, Chronic BCR inh inconclusive, TDP1 cell CPT 21µM
COc1cc(O)c(C(CCN2CCCCC2)c2ccc3c(c2)OCO3)c(OC)c1 (configuration not stated)	DT40 TDP1 no CPT inconclusive, IL1B secr inh -81, TDP1 cell CPT inconclusive
CCOc1ccc(CCNC(=O)c2c(C)oc3ncnc(N4CCOCC4)c23)cc1	TDP1 cell CPT inconclusive (no result: MCF10A rereplic, SW480 rereplic, Chronic BCR inh, IL1B secr inh)
Cc1cc(C)nc(NS(=O)(=O)c2ccccc2)n1	MCF10A rereplic inconclusive, SW480 rereplic inconclusive
Cc1ccc(C(=O)NC(=S)NNC(=O)COc2ccc([N+](=O)[O-])cc2)cc1	DT40 TDP1 no CPT 15µM, TDP1 cell CPT inconclusive
O=C1S/C(=C\C=C\c2ccco2)C(=O)N1c1ccc(O)cc1	DT40 TDP1 no CPT inconclusive, MCF10A rereplic inconclusive, IL1B secr inh -97, TDP1 cell CPT 18µM
Cc1ccc(NC(=O)COc2coc(CN3CCN(c4ccccc4)CC3)cc2=O)cc1	DT40 TDP1 no CPT 21µM
Cc1nc2scc(C)n2c(=O)c1S(=O)(=O)NCCc1ccccc1	DT40 TDP1 no CPT inconclusive, TDP1 cell CPT inconclusive
CCN(Cc1nc2ccccc2c(=O)[nH]1)C(=O)c1cc(C2CC2)nn1-c1ccccc1	DT40 TDP1 no CPT inconclusive, MCF10A rereplic inconclusive, Chronic BCR inh inconclusive, TDP1 cell CPT inconclusive
Nc1c([N+](=O)[O-])cnnc1-c1ccccc1	none
CCC1CCc2sc(C(=O)NCC(c3ccc(OC)cc3)N3CCCC3)cc2C1 (configuration not stated)	DT40 TDP1 no CPT 23µM, MCF10A rereplic inconclusive, SW480 rereplic inconclusive, IL1B secr inh inconclusive, TDP1 cell CPT inconclusive
CC12CCC(=O)N1C(C(=O)NNC(=O)COc1ccc(Br)cc1)CS2 (configuration not stated)	none
CCCCCCn1c(COc2ccccc2F)nnc1SCC(=O)NC1CCS(=O)(=O)C1 (configuration not stated)	TDP1 cell CPT inconclusive (no result: Chronic BCR inh)
C=C(C)COc1ccc(-c2[nH]ncc2Oc2ccccc2OCC)c(O)c1	MCF10A rereplic 16.4µM, SW480 rereplic inconclusive, Chronic BCR inh inconclusive, IL1B secr inh -63.0, TDP1 cell CPT inconclusive
CCc1nnc(NC(=O)CSc2nccn2-c2ccc(OC)cc2)s1	TDP1 cell CPT inconclusive (no result: MCF10A rereplic, SW480 rereplic, Chronic BCR inh, IL1B secr inh)
COc1cccc(C(O)c2nc(-c3cncnc3)cs2)c1 (configuration not stated)	none (no result: MCF10A rereplic, SW480 rereplic, Chronic BCR inh)
Cc1ccccc1C(=O)NCC(c1ccc(N(C)C)cc1)N1CCCC1 (configuration not stated)	none (no result: MCF10A rereplic, SW480 rereplic, Chronic BCR inh, IL1B secr inh)
